Test results published in the OligoGym collection.

What follows are sequences tested against ZNF708 (assay: pooled miR-30 sensor sort-seq; sequence = guide strand). Details: shRNA.
Note: reference of the scale not given here.

Sequence | sensor-assay potency score (higher = more potent)
TCTGATATCCACATTTTCCATA | -1.12
TATCTTATGATTCGTAAGGTTT | -1.04
TTGAAAATACACTAAAAGCTTT | -0.61
ATGTCTTATCTTATGTCTCTTT | -1.05
TTCTCTAACATGACATTCCTAT | -0.111

The sequences below were run against ZNF718 in the same assay as above. Details: shRNA.

Sequence | sensor-assay potency score (higher = more potent)
TTATGTGTCGTAAGAGTTGTGG | 0.343
ATATCTTATCTTATCTTTGTTT | -0.436
TTTTGTGTTGAGTTAGGCGTGA | 0.0879
TCTATTATAACCACCTTTCTGC | -0.0639
TTATGTTTAGCAAAGTCTGAGG | -0.614
TTTATCTACAGTGTGAATTTTC | -0.972
ATTTGTAGTATTTTTGTGCAGA | -0.171
TATCTTATCTTATCTTTGTTTG | -1.2
TTAAATTCTCATGTCCACGTTT | -0.266
TAATTCTATTATAACCACCTTT | -0.203

The sequences below were run against ZNF77 in the same assay as above. Details: shRNA.

Sequence | sensor-assay potency score (higher = more potent)
TTCCACATTTCTGACATTCATA | -1.1
TAAAGTAAGTGGGACATCCGAA | -0.639
TTCGGTAGGGTAACTCTTGTGC | 0.248
TTAGGTACAAAATAAGTGCTAT | 0.0583
TAATACATAAAGGTCTTCCCAC | -0.234
TATGTCACAGATGCTGTCCTTG | -0.213
TACAATTTCTTCATCATTGGAT | 0.581
TAAATGTAACAATCCAAGGAGG | -0.849
TTACGGTTGAACACTCTCCCAG | -0.487
TTTTCTCCAAAAATAGACCAGG | -0.35
TAGACCAGGAATCACTTCCTGT | -0.274
TAACATAAATGTAACAATCCAA | -0.347

The sequences below were run against ZNF829 in the same assay as above. Details: shRNA.

Sequence | sensor-assay potency score (higher = more potent)
TTGAGCAATACTTAAAGGCTTT | -0.25
TTGAATAAGTTCTGAGCTCTGA | 0.585
TAATATTTTGGTCTCACACATT | -1.12
TACTTGACTGAAATGTCTCTTC | 0.284
TGAACTACAACTAAAAGCCTTG | -0.242
TTCTTCACATTCATAGAGCTTC | -0.0675
TTTACCAGTGTGAATCCTCTGA | 0.327
TTCATCTGTATGGATTCTCTGA | 0.0212
TTGTAGAAGTTCATCATGCATT | -0.541
TTCTACATTCTTCACATTCATA | -1.09
TTCTCCAACATCACTTCTTTGT | -0.439
TTGACTGAAATGTCTCTTCTTT | 0.505
